In PubChem BioAssay (EPA / NIEHS) one finds AC50 and outcome data, which are given here for 19 molecules.

Where “and” joins values, the source holds several entries; their conditions need not be identical. Equal values may be shown once. Inconclusive results are not listed. Calls of active or inactive are those of the source. The calls were made as follows: active = hit-call score of the fitted dose curve at least 0.9, where 1 is the maximum; inconclusive = response in the unintended direction; inactive = score below 0.9.

The target in experiment [1] is human Peripheral-type Benzodiazepine Receptor (PBR), TSPO (gene 706) (UniProt P30536). Put plainly: NVS_MP_hPBR: NovaScreen (NVS) Membrane Protein Assay for human Peripheral-type Benzodiazepine Receptor (PBR) (AID 2283331).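 Also: hits reduce radioligand binding relative to DMSO baseline.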 The gist of the method:
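Scintillation counts of filter-bound radioligand served as read-out after 1 h chemical dosing of human colonic membrane preparations. Activity was scored as signal loss against DMSO; initial duplicates at 25 uM, confirmatory concentration series afterward.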

In experiment [2] the target is rat Oxytocin Receptor (OXT), Oxtr (gene 25342) (UniProt P70536). Put plainly: NVS_GPCR_rOXT: NovaScreen (NVS) G Protein-Coupled Receptor Assay for rat Oxytocin Receptor (OXT) (AID 2283330). The gist of the method: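 Radioligand displacement on rat uterine membranes, 1 h incubation, filter-based scintillation counting. Chemicals were screened in duplicate at 25 uM, and those passing threshold were retested in concentration-response up to 50 uM. Loss of binding was fitted versus DMSO.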
Sequence of rat Oxytocin Receptor (OXT), Oxtr (gene 25342) (P70536 whole entry, looked up): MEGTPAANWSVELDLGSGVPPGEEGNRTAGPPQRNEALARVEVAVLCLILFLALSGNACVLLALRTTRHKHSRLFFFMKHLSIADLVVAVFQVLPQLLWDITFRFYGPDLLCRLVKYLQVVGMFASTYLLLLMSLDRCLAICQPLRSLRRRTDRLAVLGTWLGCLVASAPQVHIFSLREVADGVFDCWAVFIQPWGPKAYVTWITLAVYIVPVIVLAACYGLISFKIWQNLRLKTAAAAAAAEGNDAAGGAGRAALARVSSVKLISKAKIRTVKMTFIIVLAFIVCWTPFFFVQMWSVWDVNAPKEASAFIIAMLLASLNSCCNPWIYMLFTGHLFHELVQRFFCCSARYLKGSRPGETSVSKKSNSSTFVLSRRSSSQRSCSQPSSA

Experiment [3] deals with Sodium channel protein type 1 subunit alpha (Rattus norvegicus) (UniProt P04774). Put plainly: NVS_IC_rNaCh_site2: NovaScreen (NVS) Ion Channel Assay for rat Sodium Channel, Site 2 (NaCh) (AID 2283322).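 Also: hit means loss of radioligand binding signal relative to DMSO so AC50 marks displacement.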 The essentials: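 Membranes: rat forebrain. Format: competitive radioligand displacement, filter separation, scintillation readout, 1 h exposure. Primary screen in duplicate at 25 uM; actives retested in concentration series.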

Experiment [4] deals with rat Opioid Receptor, Non-selective Sodium (Na+) Binding, Oprm1 (gene 25601) (UniProt P33535). Put plainly: NVS_GPCR_rOpiate_NonSelectiveNa: NovaScreen (NVS) G Protein-Coupled Receptor Assay for rat Opioid Receptor, Non-selective Sodium (Na+) Binding (AID 2283311). The essentials:
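Rat forebrain membranes, radioligand displacement with filter scintillation counting, 1.5 h incubation. Screened in duplicate at 25 µM; hits then run in concentration-response up to 50 µM; loss of binding fitted versus DMSO.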

The target in experiment [5] is rat Neonicotinoid receptor (NNR), Chrna7 (gene 25302) (UniProt Q05941). In words: NVS_LGIC_rNNR_BungSens: NovaScreen (NVS) Ligand-Gated Ion Channel Assay for rat Neonicotinoid receptor (NNR) (AID 2283315). The essentials:
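Radioligand displacement binding on rat cortical membranes, 2.5 h incubation, filtration and scintillation counting. Loss of specific binding fitted relative to DMSO.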

The target of experiment [6] is bovine Gamma-Aminobutyric Acid Type A Receptor BDZ, alpha 1 site (GABARa1), GABRA1 (gene 780973) (UniProt P08219). Put plainly: NVS_LGIC_bGABARa1: NovaScreen (NVS) Ligand-Gated Ion Channel Assay for bovine Gamma-Aminobutyric Acid Type A Receptor BDZ, alpha 1 site (GABARa1) (AID 2283321). The gist of the method: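 Radioligand competition binding on bovine cortical membranes, 0.75 h, filter-based scintillation counting. Primary single concentration 25 uM in duplicate; actives rerun in concentration-response to 50 uM max. Loss of signal fitted versus DMSO.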
Sequence of bovine Gamma-Aminobutyric Acid Type A Receptor BDZ, alpha 1 site (GABARa1), GABRA1 (gene 780973) (P08219 whole entry, looked up): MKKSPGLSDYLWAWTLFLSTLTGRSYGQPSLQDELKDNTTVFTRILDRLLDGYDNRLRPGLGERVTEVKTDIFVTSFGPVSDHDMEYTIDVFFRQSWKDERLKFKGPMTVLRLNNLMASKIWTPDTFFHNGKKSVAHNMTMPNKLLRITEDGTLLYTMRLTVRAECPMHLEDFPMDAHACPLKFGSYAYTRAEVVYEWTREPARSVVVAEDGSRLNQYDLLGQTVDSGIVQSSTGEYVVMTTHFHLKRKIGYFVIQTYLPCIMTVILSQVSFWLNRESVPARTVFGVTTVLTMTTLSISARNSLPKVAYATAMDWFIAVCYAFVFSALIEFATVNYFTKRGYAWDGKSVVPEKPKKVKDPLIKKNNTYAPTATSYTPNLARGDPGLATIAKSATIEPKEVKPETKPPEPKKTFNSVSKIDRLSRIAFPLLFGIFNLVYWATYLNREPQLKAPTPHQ

The target of experiment [7] is bovine Gamma-Aminobutyric Acid Type A Receptor BDZ, alpha 5 site (GABARa5), GABRA5 (gene 523515) (UniProt Q08E50). Put plainly: NVS_LGIC_bGABARa5: NovaScreen (NVS) Ligand-Gated Ion Channel Assay for bovine Gamma-Aminobutyric Acid Type A Receptor BDZ, alpha 5 site (GABARa5) (AID 2283323). The gist of the method:
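Radioligand competitive displacement binding on bovine hippocampal membranes, read 1 hr after dosing by filter-based scintillation counting. Primary screen at 25 uM in duplicate; actives (e.g. ≥30% inhibition) then run in concentration-response up to 50 uM.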

Experiment [8] concerns the target rat Thyrotropin Releasing Hormone Receptor (TRH), Trhr (gene 25570) (UniProt Q01717). Put plainly: NVS_GPCR_rTRH: NovaScreen (NVS) G Protein-Coupled Receptor Assay for rat Thyrotropin Releasing Hormone Receptor (TRH) (AID 2283329).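 Also: hit means lower bound tracer signal versus DMSO baseline.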 The essentials:
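Competitive radioligand binding on rat forebrain membrane preparations, with filtration and scintillation readout after 4 h. Primary testing in duplicate at 25 uM; actives confirmed in concentration-response. DMSO defined baseline.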

Experiment [9] deals with human Serotonin, 5-Hydroxytryptamine Receptor 3 (5HT3), HTR3A (gene 3359) (UniProt P46098). Put plainly: NVS_LGIC_h5HT3: NovaScreen (NVS) Ligand-Gated Ion Channel Assay for human Serotonin, 5-Hydroxytryptamine Receptor 3 (5HT3) (AID 2283325). The essentials:
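Radioligand displacement binding to human 5-HT3 from HEK293 membranes, read by filter-based scintillation counting after 1 h. Screen at 25 uM in duplicate; chemicals passing threshold were retested in concentration-response up to 50 uM.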

For experiment [10], the target named is rat Gamma-Aminobutyric Acid Type B Receptor (GABBR), Gabbr1 (gene 81657) (UniProt Q9Z0U4). Put plainly: NVS_GPCR_rGABBR: NovaScreen (NVS) G Protein-Coupled Receptor Assay for rat Gamma-Aminobutyric Acid Type B Receptor (GABBR) (AID 2283301). The essentials: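 Radioligand displacement on rat cortical membranes, 1 h, filter-based scintillation counting. Primary screen at 25 uM in duplicate; compounds passing threshold re-tested in concentration-response up to 50 uM; loss of binding fitted against DMSO.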
Sequence of rat Gamma-Aminobutyric Acid Type B Receptor (GABBR), Gabbr1 (gene 81657) (Q9Z0U4 whole entry, looked up): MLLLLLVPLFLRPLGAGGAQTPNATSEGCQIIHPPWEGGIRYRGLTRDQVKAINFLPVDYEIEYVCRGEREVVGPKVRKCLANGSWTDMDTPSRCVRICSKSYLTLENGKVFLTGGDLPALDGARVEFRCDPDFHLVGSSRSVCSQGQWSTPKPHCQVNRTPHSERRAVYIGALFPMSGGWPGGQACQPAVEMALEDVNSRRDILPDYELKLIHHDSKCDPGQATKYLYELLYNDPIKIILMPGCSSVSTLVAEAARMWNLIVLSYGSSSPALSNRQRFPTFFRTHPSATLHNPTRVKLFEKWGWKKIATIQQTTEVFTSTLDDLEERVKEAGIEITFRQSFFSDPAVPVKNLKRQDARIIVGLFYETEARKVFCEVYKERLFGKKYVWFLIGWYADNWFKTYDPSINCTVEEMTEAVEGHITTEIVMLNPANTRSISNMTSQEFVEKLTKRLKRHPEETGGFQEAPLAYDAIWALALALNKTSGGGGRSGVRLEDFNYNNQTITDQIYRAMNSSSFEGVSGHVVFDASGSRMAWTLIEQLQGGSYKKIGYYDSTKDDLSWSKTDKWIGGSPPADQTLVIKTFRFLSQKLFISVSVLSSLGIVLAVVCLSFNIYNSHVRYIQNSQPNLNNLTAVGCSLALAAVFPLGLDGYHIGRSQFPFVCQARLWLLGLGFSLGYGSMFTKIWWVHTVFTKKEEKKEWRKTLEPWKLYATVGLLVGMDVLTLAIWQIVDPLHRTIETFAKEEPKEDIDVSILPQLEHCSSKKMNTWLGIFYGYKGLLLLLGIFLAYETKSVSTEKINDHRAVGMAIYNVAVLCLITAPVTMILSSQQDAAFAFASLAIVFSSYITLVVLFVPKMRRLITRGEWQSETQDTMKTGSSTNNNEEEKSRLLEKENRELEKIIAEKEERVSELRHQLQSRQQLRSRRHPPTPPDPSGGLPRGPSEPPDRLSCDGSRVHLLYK

For experiment [11], the target named is rat Gamma-Aminobutyric Acid Type A Receptor, Non-Selective (GABAR-NonSelective), Gabra1 (gene 29705) (UniProt P62813). Put plainly: NVS_LGIC_rGABAR_NonSelective: NovaScreen (NVS) Ligand-Gated Ion Channel Assay for rat Gamma-Aminobutyric Acid Type A Receptor, Non-Selective (GABAR-NonSelective) (AID 2283326). The gist of the method:
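Radioligand displacement on rat whole-brain extract, 1 h, filter scintillation readout; signal loss fitted versus DMSO. Primary screen in duplicate at 25 uM; hits (e.g. ≥30% inhibition) retested in concentration-response up to 50 uM.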

The target of experiment [12] is Adra2b (gene 24174) (UniProt P19328). Put plainly: NVS_GPCR_rmAdra2B: NovaScreen (NVS) G Protein-Coupled Receptor Assay for hybird cells Adrenergic, Alpha 2B Receptor (Adra2B) (AID 2283306). The essentials: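 Radioligand filter-binding assay on membrane proteins from neuroglioma/blastoma hybrid cells (rodent), 1 h after dosing; scintillation counting, loss of signal vs DMSO. Primary screen in duplicate at 25 uM, actives then run in concentration series.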
Sequence of Adra2b (gene 24174) (P19328 whole entry, looked up): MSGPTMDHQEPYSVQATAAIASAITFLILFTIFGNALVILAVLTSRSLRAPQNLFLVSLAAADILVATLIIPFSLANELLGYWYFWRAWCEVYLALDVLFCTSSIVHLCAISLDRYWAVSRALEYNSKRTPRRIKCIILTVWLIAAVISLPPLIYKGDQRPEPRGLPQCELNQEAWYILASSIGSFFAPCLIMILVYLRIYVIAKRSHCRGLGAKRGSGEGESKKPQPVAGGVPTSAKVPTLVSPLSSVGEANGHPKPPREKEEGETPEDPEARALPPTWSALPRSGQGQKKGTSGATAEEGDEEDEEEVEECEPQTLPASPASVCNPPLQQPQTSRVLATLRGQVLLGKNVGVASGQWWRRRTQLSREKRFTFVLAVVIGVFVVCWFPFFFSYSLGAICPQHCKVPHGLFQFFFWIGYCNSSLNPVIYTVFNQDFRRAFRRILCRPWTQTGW

Sequence of rat Thyrotropin Releasing Hormone Receptor (TRH), Trhr (gene 25570) (Q01717 whole entry, looked up): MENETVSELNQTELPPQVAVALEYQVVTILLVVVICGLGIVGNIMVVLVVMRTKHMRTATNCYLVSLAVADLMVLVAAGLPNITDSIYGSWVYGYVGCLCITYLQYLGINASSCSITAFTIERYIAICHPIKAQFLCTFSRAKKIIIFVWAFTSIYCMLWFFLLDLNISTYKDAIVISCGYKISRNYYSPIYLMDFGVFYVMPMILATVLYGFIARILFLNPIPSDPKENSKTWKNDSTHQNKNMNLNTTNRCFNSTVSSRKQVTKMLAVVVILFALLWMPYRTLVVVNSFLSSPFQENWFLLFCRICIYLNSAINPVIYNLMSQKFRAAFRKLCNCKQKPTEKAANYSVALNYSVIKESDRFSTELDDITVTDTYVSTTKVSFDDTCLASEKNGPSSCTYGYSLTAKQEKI
Sequence of human Peripheral-type Benzodiazepine Receptor (PBR), TSPO (gene 706) (P30536 whole entry, looked up): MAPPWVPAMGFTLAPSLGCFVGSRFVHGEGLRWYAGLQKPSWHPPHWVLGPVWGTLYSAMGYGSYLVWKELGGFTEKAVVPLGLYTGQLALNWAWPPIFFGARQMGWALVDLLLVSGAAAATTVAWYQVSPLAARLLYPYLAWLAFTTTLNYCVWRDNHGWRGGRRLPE
Sequence of rat Neonicotinoid receptor (NNR), Chrna7 (gene 25302) (Q05941 whole entry, looked up): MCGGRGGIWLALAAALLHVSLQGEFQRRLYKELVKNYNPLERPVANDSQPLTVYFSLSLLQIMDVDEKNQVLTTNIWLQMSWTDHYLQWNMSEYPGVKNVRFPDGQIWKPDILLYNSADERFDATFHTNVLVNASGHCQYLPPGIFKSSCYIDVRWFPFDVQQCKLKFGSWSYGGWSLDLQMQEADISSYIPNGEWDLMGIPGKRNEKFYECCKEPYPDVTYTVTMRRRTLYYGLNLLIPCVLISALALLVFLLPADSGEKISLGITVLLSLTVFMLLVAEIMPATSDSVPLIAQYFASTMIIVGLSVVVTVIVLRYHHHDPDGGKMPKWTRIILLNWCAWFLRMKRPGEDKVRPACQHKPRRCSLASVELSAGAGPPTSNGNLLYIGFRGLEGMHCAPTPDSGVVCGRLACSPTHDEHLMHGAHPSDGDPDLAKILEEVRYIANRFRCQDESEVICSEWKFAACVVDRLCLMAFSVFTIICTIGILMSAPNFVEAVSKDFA
Sequence of bovine Gamma-Aminobutyric Acid Type A Receptor BDZ, alpha 5 site (GABARa5), GABRA5 (gene 523515) (Q08E50 whole entry, looked up): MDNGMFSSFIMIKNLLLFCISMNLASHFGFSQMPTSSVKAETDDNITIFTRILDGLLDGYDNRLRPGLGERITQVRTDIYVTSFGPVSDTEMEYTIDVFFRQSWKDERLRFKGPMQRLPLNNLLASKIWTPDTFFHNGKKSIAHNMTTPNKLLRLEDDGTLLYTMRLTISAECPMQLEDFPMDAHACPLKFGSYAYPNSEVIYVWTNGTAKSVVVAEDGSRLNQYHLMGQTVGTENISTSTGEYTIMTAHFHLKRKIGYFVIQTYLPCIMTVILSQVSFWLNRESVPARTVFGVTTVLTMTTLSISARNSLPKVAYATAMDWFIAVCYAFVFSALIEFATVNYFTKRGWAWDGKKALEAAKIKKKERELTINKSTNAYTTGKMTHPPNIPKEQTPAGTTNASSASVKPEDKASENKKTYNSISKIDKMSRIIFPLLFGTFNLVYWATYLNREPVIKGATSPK
Sequence of rat Gamma-Aminobutyric Acid Type A Receptor, Non-Selective (GABAR-NonSelective), Gabra1 (gene 29705) (P62813 whole entry, looked up): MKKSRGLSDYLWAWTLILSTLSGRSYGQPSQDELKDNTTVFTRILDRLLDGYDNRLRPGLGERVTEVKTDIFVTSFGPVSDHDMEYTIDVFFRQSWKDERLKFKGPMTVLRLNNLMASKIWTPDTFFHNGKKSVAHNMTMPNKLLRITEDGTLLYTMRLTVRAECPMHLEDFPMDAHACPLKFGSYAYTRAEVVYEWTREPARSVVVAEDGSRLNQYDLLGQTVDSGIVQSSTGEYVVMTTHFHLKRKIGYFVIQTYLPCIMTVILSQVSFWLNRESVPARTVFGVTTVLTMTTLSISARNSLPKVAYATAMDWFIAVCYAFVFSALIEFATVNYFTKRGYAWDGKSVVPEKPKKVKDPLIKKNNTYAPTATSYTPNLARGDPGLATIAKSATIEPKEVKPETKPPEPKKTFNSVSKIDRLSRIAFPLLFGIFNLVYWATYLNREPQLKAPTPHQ
Sequence of rat Opioid Receptor, Non-selective Sodium (Na+) Binding, Oprm1 (gene 25601) (P33535 whole entry, looked up): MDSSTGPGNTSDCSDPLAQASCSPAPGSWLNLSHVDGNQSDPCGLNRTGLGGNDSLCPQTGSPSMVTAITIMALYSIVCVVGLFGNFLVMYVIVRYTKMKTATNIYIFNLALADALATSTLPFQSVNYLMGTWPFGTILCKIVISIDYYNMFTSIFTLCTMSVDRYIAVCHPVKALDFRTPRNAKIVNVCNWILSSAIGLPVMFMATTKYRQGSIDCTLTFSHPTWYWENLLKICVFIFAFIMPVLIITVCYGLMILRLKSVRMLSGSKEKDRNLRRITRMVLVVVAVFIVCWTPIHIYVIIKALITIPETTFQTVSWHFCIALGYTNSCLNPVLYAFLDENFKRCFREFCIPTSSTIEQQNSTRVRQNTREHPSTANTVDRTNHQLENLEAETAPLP

Broadly, the AC50 is the concentration giving half of the maximal activity seen. As to `O=P(OCC(Br)CBr)(OCC(Br)CBr)OCC(Br)CBr` (stereo unspecified), the AC50 in [1] is 1.25 µM (active) and 139 nM (active). Still for that read-out and setting: under `CO/N=C(/C(=O)OC)c1ccccc1COc1ccccc1C` stands 2.76 µM (active). Consider `O=P1(N(CCCl)CCCl)NCCCO1` (stereo unspecified), for which the result in experiment [2] was inactive. Regarding `CCC(C)(C)c1ccc(O)cc1`, the concentration at half-maximal activity (AC50) in experiment [3] was 41.5 µM (active). The molecule was called inactive in experiment [1].

As to `N#Cc1ccc(O)cc1`, in [3], the half-maximal activity concentration (AC50) was 41.3 µM (active). For the molecule `Nc1cc2c3c(c1)C(c1ccccc1)=N[C@@H](NC(=O)c1cccnc1)C(=O)N3CC2`, the outcome in [4], in experiment [5], in experiment [6] and in experiment [7] was inactive. Consider `CSC(C)(C)C=NO`, for which the result in experiment [5], in experiment [3], in experiment [7] and in [2] was inactive. Take `FC(F)(F)c1ccc(Cl)cc1`: the call in [8] was inactive. For `CCOP(=S)(OCC)SCS(=O)(=O)CC`, in experiment [3], the molecule was classed as inactive. Also, in experiment [1], the concentration at half-maximal activity (AC50) is 25 µM (active). `Nc1ccc(Cl)cc1`: the result in experiment [9] was inactive.

Take `CCC1(c2ccccc2)C(=O)N=C(O)NC1=O` (stereo unspecified): the call in [10], in experiment [6] and in experiment [11] was inactive. With `Cc1ccc2c(c1N)C(=O)c1ccccc1C2=O`, the AC50 in [1] was 13.9 µM (active). Regarding `CCOP(=S)(OCC)SCn1nnc2ccccc2c1=O`, in [1], the AC50 was 11.2 µM (active).

Consider `O=C(CBr)OCc1ccccc1`, for which, in [8], the call was inactive. Take `O=P(Oc1ccccc1)(Oc1ccccc1)Oc1ccccc1`: the outcome in experiment [12] was inactive. Besides, the AC50 in experiment [1] was 2.61 µM (active). Turning to `COC(N)=O`, the outcome in experiment [8] was inactive. Regarding `O=S1(=O)OCC2C(CO1)C1(Cl)C(Cl)=C(Cl)C2(Cl)C1(Cl)Cl` (stereo unspecified), in [8], the result was inactive. Still for that read-out and setting: for `CCCCCCCc1ccc(O)cc1` the value was “inactive”. As for `Oc1ccc(I)cc1`, in experiment [3], the AC50 was 7.01 µM (active). In addition, the call in experiment [1] was inactive.
